Measurements taken from PubChem BioAssay AID1456 (Vanderbilt High Throughput Screening Facility, 2008).
In all, about 190,000 compounds went through this assay and about 4,100 (2.2%) were called active. This is one part of a sample in which actives are shown more often than they occur.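 Rule for the calls: active = thallium flux slope and its plate-corrected score both differing from the plate sample mean at a set confidence after two filtering rounds, in either direction; inactive = the rest.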

target: Solute carrier family 12 member 5 (Homo sapiens) (UniProt Q9H2X9); assay: modulation of human KCC2 ion transport – cell-based, HEK293 KCC2, FluoZin-2 fluorescence, MLSMR, primary screen (AID 1456); conditions: KCC2 cells, thallium flux FluoZin-2 fluorescence; at 10 µM;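 note: slope of fluorescence scaled to starting intensity during 10 to 20 s after thallium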
Sequence (Q9H2X9 whole entry, looked up): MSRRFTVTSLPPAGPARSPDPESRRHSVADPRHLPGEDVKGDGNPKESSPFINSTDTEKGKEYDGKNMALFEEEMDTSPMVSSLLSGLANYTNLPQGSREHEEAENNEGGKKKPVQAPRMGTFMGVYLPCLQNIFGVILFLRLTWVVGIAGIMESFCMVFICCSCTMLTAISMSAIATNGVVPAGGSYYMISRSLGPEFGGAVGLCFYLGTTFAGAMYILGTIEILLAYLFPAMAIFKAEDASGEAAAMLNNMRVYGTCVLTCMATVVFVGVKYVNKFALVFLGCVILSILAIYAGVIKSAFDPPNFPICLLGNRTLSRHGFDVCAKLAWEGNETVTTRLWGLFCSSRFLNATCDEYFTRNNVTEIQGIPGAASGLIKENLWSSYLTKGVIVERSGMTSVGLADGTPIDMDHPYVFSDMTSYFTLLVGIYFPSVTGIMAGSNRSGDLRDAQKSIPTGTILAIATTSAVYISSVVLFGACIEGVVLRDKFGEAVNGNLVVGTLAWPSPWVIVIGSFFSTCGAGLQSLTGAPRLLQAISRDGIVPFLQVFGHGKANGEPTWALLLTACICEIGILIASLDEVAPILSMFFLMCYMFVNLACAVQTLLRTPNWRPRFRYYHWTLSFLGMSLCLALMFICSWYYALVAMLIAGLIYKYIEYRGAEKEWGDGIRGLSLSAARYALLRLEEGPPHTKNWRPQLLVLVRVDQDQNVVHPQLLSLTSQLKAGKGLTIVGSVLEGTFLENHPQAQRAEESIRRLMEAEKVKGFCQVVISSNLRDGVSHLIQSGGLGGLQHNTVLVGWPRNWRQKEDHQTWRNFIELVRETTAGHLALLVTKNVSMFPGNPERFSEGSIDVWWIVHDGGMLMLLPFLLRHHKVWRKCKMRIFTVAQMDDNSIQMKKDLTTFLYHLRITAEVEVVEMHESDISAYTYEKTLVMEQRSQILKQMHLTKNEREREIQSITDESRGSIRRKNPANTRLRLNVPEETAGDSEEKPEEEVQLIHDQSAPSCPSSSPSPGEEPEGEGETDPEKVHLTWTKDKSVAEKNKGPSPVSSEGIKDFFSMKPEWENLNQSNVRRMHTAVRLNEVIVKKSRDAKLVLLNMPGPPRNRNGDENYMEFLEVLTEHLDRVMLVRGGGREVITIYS

Structure (SMILES)	B-score of Tl+ flux slope (higher = more flux/activation; lower = inhibition)
O=C(Nc1cccc(S(=O)(=O)NC2=NCCC2)c1)C1CCCCC1	0.665 (inactive)
CS(=O)(=O)N(CC(=O)N1CCN(c2ccc(F)cc2)CC1)C1CCCCC1	-3.33 (active)
S=c1[nH]nc2c3c4c(sc3ncn12)CCCC4	6.7 (active)
Cc1oc(C(N)=O)cc1COc1ccc(C(N)=O)cc1	2.17 (active)
O=C(/C=C/Nc1ccc(S(=O)(=O)Nc2cnc3ccccc3n2)cc1)c1cccnc1	-0.253 (inactive)
C=CCn1c(-c2ccc3[nH]c(C)c(C)c3c2)n[nH]c1=S	-0.00959 (inactive)
CC1C(=O)NC(=O)C1c1ccccc1 (configuration not stated)	0.0909 (inactive)
CCN1CCN(c2nc(Nc3cccc(F)c3)nc(N)c2[N+](=O)[O-])CC1	-0.953 (inactive)
Cc1ccc(Cl)c(OCC(=O)NN2CCN(C)CC2)c1	0.242 (inactive)
CN1CCC(=NNC(=O)CN(c2cccc(Cl)c2)S(C)(=O)=O)CC1	0.643 (inactive)
O=C(NCCCN1CCOCC1)c1ccc(N2CCCC2)c([N+](=O)[O-])c1	-0.0166 (inactive)
S=C(NCCc1ccccc1)Nc1ccccc1	-0.293 (inactive)
O=C(c1cc(-c2ccc(O)cc2)on1)N1CCCc2ccccc21	-2.96 (active)
Cc1ccc2c(c1)c1ncn(Cc3ccc(F)cc3)c(=O)c1n2C	-2.08 (inactive)
COC(=O)N(NC(=O)C(O)(C(C)C)C(C)C)c1ccccc1	-1.84 (inactive)
COc1ccc(NC(=O)c2cn(-c3ccccc3)nc2SC)cc1	-1.58 (inactive)
CCN(CC)S(=O)(=O)c1cccc(-c2n[nH]c(=S)n2/N=C/c2ccc(C(=O)OC)cc2)c1	2.87 (active)
COc1cccc(-n2c(=S)[nH]c3c(oc4ccccc43)c2=O)c1	-2.03 (inactive)
COc1cccc(NC(=O)CN(C)CC(=O)Nc2ccc3c(c2)CCC3)c1	-0.353 (inactive)
CS(=O)(=O)N(CC(=O)Nc1ccc(Cl)c(Cl)c1)C1CCCCC1	-0.64 (inactive)
O=C(NCc1ccccc1)c1ccc(S(=O)(=O)Nc2cccc(C(F)(F)F)c2)cc1	-1.11 (inactive)

Structure (SMILES)	B-score of Tl+ flux slope (higher = more flux/activation; lower = inhibition)
Fc1ccccc1/C=N/n1c(-c2cccnc2)n[nH]c1=S	-0.286 (inactive)
Cc1cc(C)cc(NC(=O)Cn2cnc3c(nnn3Cc3ccc(F)cc3)c2=O)c1	0.19 (inactive)
CCC(C)N1C(=S)SC(C)(C)C1N(O)C(=O)NC1CCCCC1 (configuration not stated)	0.793 (inactive)
Cc1cc(C)c2cc(CN(Cc3cccs3)Cc3nnnn3CC3CCCO3)c(=O)[nH]c2c1 (configuration not stated)	-3.73 (active)
O=C(C[n+]1cc(-c2ccc(Cl)c(Cl)c2)n2c1CCC2)c1cccs1	0.636 (inactive)
Cn1c(C(=O)NCCCN2CCN(c3cccc(Cl)c3)CC2)cc2c(=O)n(C)c3ccccc3c21	0.0429 (inactive)
N#Cc1c2c(c(-c3ccccc3)[nH]c1=O)CCCC2	-0.0377 (inactive)
COc1ccc(C2/C=C\CN(S(=O)(=O)c3cccs3)CC(=O)N2Cc2ccc(F)cc2)cc1 (configuration not stated)	-3.16 (active)
Cc1c(NC(=O)CSc2cccc3cccnc23)c(=O)n(-c2ccccc2)n1C	4.92 (active)
COCCCNC(=O)c1ccc2c(c1)ncn2-c1ccccc1OC	-0.0358 (inactive)
CN(C)c1ccc(C=C2C(=O)OC3(CCCC3)OC2=O)cc1	-0.977 (inactive)
Cc1ccc(Cc2nc(-c3cccc(C)c3)no2)cc1	-0.589 (inactive)
Cc1cccc(NC(=O)CSc2nnc(CCNC(=O)OC(C)(C)C)o2)c1C	-0.155 (inactive)
COc1ccccc1OCC(=O)O/N=C(\N)c1ccccn1	0.265 (inactive)
Cc1cccc(NC(=S)Nc2ccc(Br)cc2)c1	0.311 (inactive)
NC(=O)N/N=C\c1cccs1	0.148 (inactive)
COc1cccc(NC(=S)NCc2ccccn2)c1	-0.247 (inactive)
CSc1ccc(CCNC(=O)C2CCN(c3nnc(-n4cccc4)s3)CC2)cc1	0.348 (inactive)
COc1cccc(CC(=O)Nc2ccc(-c3csc(C)n3)cc2)c1	-1.35 (inactive)
OCCCNc1nccc(-c2cc(Nc3cccc(Cl)c3)ncn2)n1	-0.723 (inactive)
O=C(CN(c1cccc(Cl)c1)S(=O)(=O)c1ccccc1)NN=C1CCCC1	3.73 (active)

Structure (SMILES)	B-score of Tl+ flux slope (higher = more flux/activation; lower = inhibition)
Cc1ccc(/C=N\n2c(-c3ccccc3)n[nH]c2=S)s1	5.99 (active)
O=C(O)CSCc1nc2ccccc2s1	0.175 (inactive)
CCCCC(CC)CNC(=O)CCCCn1c(=O)[nH]c2ccsc2c1=O (configuration not stated)	-0.707 (inactive)
CC(C)c1ccc(NC(=S)NNc2ccc(Cl)c(C(=O)O)c2)cc1	0.393 (inactive)
Cc1ccc(-c2nc3ccccc3[nH]c2=O)cc1	0.871 (inactive)
CC(C)CCNC(=O)C1CCC(CNc2c(N3CCC(C)CC3)c(=O)c2=O)CC1 (configuration not stated)	0.284 (inactive)
CCO[C@H]1OC(C(=O)NCc2ccccc2)=C[C@@H](c2coc3ccccc3c2=O)[C@@H]1CCCO	-2.75 (active)
CC(=O)Cc1nsc(NC(=O)c2ccc(Cl)cc2Cl)n1	1.49 (inactive)
O=[N+]([O-])c1ccc2c(c1)C(O)n1nc(-c3ccccc3)nc1S2 (configuration not stated)	0.824 (inactive)
Cc1ccc(NC(=S)N/N=C2/CCCc3c(C)cc(C)cc32)cc1	0.076 (inactive)
Cn1c(CC2Sc3ccccc3NC2=O)nnc1SCC(=O)c1ccc(Cl)cc1 (configuration not stated)	-2.19 (inactive)
Oc1c(Cl)cc(Cl)c(Cl)c1Cc1c(O)c(Cl)cc(Cl)c1Cl	19.9 (active)
Cc1ccc2nc(SCc3nnc(-c4ccccc4[N+](=O)[O-])o3)c(C#N)cc2c1	0.799 (inactive)
O=C(NCC1CCCO1)c1ccccc1-c1nc(-c2ccccc2Cl)no1 (configuration not stated)	-1.09 (inactive)
Cc1cccc(NC(=O)Nc2nnc(-c3ccccc3)o2)c1	2.01 (inactive)
Cc1ccc(NC(=O)/C(=C/c2ccc([N+](=O)[O-])cc2)NC(=O)c2ccccc2)cc1	-1.36 (inactive)
COC(=O)c1c(-c2cccs2)csc1NC(=O)CSc1ncnc2sc(C)c(C)c12	0.971 (inactive)
Cc1cc(OCCCCOc2ccc(C#N)cc2)ccc1[N+](=O)[O-]	2.16 (inactive)
O=C(NC(=S)N1CCN(Cc2ccccc2)CC1)c1ccccc1	26.6 (active)
O=S(=O)(NCCc1csc(-c2ccccc2)n1)c1cccnc1	-0.711 (inactive)
